Measured values taken from PubChem BioAssay (EPA / NIEHS).
Several values for one entry are separate records, joined by “and”; a condition that tells them apart may be missing. Equal values may be shown once. Inconclusive results are not listed. Some compounds were tested as several samples or in several runs, with calls that do not always agree. Activity calls are given as the source filed them. The calls were made as follows: active = hit-call score of the fitted dose curve at least 0.9, where 1 is the maximum; inconclusive = response in the unintended direction; inactive = score below 0.9.

assay: CCTE_Shafer_MEA_dev_bursting_electrodes_number: CCTE's Neural Network Formation Assay for Number of Bursting Electrodes, Shafer Lab (AID 2284043)
Protocol: CCTE_Shafer_MEA_dev assay is conducted using Axion Biosystems 48 well microelectrode array (MEA) plates and Maestro recording system. Each well of the MEA plate contains a grid of 16 microelectrodes embedded in the culture surface. Electrically active cells, such as neurons, can be cultured over the electrodes, and electrical activity in these cells can be recorded extracellularly. The spontaneous firing of neurons is captured from each electrode on a microsecond timescale providing both temporally and spatially precise data. […] The CCTE_Shafer_MEA_dev assay uses primary cultures of rat cortical neurons. Recordings are made on days post-plating 5, 7, 9 and 12. As these cultures mature over time, neural networks develop functional activity and form cohesive networks in which electrical activity can be highly coordinated. CCTE_Shafer_MEA_dev_bursting_electrodes_number is 1 of 19 assay components of the CCTE_Shafer_MEA_dev assay. It measures the number of electrodes in a well with a burst rate of at least 1 burst (temporally-clustered group of action potential firing) every 2 minutes during a recording in a microelectrode array (MEA) using Axion Biosystems Maestro 768 channel amplifier with the AxIS adaptive spike detector. To collapse across multiple recordings made on days post-plating 5, 7, 9 and 12, the trapezoidal area-under-the-curve of the component is calculated.Data from the assay component CCTE_Shafer_MEA_dev_bursting_electrodes_number was analyzed into 1 assay endpoint. This assay endpoint, CCTE_Shafer_MEA_dev_bursting_electrodes_number, was analyzed in the negative analysis fitting direction relative to DMSO as the negative control and baseline of activity. Using a type of functional reporter, gain or loss-of-signal activity can be used to understand electrical activity.
On the day prior to culture, each well was coated thoroughly with 150 uL of 0.05% polyethyleneimine (PEI, Sigma Cat P3143) in 50 mM HEPES (Sigma Cat H7523) at a pH of 8. The plate was incubated at 37C for one hour. PEI was rinsed out with 500 uL of sterile water three times. Plates were stored at 4C until the day of culture. This culture was plated at a seeding density of 1.5 x 10^5 cells/well on a 48-well MEA plate, prepared as described above. Cells were administered via a 25 uL media/laminin ([…]; Sigma Cat L2020-1MG) drop directly onto the microelectrode array, as adding the cells with the laminin results in better attachment than pre-coating with laminin. After 2 hours, an additional 475 uL of cortical media was added and the cells returned to the incubator. Exposure starts at day 0 of plating and is continued over twelve days of network development until the experiment is terminated. Cells are fed with fresh medium on DIV 5 and 9, following the recordings on those days. The entire volume of media in the well is exchanged and any vehicle or compound treatment is renewed. Complete details are found in OP-NHEERL/ISTD/SBB/TJS/2015-03-r0 (available on request, email shafer.tim@epa.gov). Measurement of the electrical activity is non-invasive, and recordings can be made from the same plate over multiple different days of the culture. In cortical neurons, this allows for the measurement of extracellular action potentials over the period during which networks form in the MEA plate.

Row | SMILES | AC50 | outcome
1 | CCOC(=O)CC(SP(=S)(OC)OC)C(=O)OCC (stereo unspecified) | 14.9 µM (active) and 4.64 µM (active) | –
2 | C=CCC1=C(C)C(OC(=O)C2C(C=C(C)C)C2(C)C)CC1=O (stereo unspecified) | 5.72 µM (active) and 14.8 µM (active) | –
3 | Cc1c(F)c(F)c(COC(=O)C2C(/C=C(\Cl)C(F)(F)F)C2(C)C)c(F)c1F (stereo unspecified) | 2.72 µM (active) | –
4 | COP(=S)(OC)Oc1nc(Cl)c(Cl)cc1Cl | – | inactive
5 | CO/C=C(/C(=O)OC)c1ccccc1Oc1cc(Oc2ccccc2C#N)ncn1 | 1.42 µM (active) and 912 nM (active) | –
6 | CCCCOC(=O)c1ccccc1C(=O)OCCCC | 78.4 µM (active) | –
7 | COP(N)(=O)SC (stereo unspecified) | 0.0901 µM (active) | –
8 | CCCCNC(=O)OCC#CI | 3.82 µM (active) and 1.48 µM (active) | –
9 | CCCCNC(=O)n1c(NC(=O)OC)nc2ccccc21 | 15 µM (active) | –
10 | CCOc1cc(Oc2ccc(C(F)(F)F)cc2Cl)ccc1[N+](=O)[O-] | 5.27 µM (active) | –
11 | CN(C)C(=S)SSC(=S)N(C)C | 0.00933 µM (active) | –
12 | N#Cc1nn(-c2c(Cl)cc(C(F)(F)F)cc2Cl)c(N)c1S(=O)C(F)(F)F (stereo unspecified) | – | inactive
13 | COC(=O)N(OC)c1ccccc1COc1ccn(-c2ccc(Cl)cc2)n1 | 123 nM (active) and 13 nM (active) | –
14 | CC(C)(C)c1ccc(CSc2cnn(C(C)(C)C)c(=O)c2Cl)cc1 | 0.00281 µM (active) | –
15 | CCCCC(CC)COC(=O)c1ccccc1C(=O)OCC(CC)CCCC (stereo unspecified) | 7.91 µM (active) and 6.07 µM (active) | inactive
16 | C=CCC1=C(C)[C@@H](OC(=O)[C@@H]2[C@@H](C=C(C)C)C2(C)C)CC1=O | 10 µM (active) | –
17 | COc1ccc(C(c2ccc(OC)cc2)C(Cl)(Cl)Cl)cc1 | 6.57 µM (active) | –
18 | C=CC1(C)OC(=O)N(c2cc(Cl)cc(Cl)c2)C1=O (stereo unspecified) | 21.6 µM (active) | –
19 | CCNc1nc(Cl)nc(NC(C)C)n1 | – | inactive
20 | Cc1ccc(-c2c(Cl)nc(C#N)n2S(=O)(=O)N(C)C)cc1 | 22.3 µM (active) | –
